In PubChem BioAssay AID2502 (National Center for Advancing Translational Sciences (NCATS), 2010):
Values joined by “and” are separate entries in the source; they are usually repeats but may differ in a detail not shown here. Equal entries are not always repeated. Results filed as inconclusive are left out. Unmarked numbers belong to inactive results. Calls follow the shape of the dose curve; as a rule, active = well fitted curve in the direction sought with a large enough effect; inconclusive = small, poorly fitted or top-dose-only effect, or another doubt; inactive = no such curve, though single readings can be large or run the other way.

Assay: Confirmatory Assay for Inhibitors of Human Galactokinase (GALK): Phenol-HRP redox assay counterscreen for probe SAR
Details: Phenol red-HRP H2O2 redox cycling, absorbance 600 nm
Text: NIH Molecular Libraries Probe Production Centers Network [MLPCN] NIH Chemical Genomics Center [NCGC] MLPCN Grant: R03 MH085689-01 Assay Submitter (PI): Kent Lai (University of Utah School of Medicine, 50 N Mario Capecchi Drive, Salt Lake City, UT 84132) NCGC Assay Overview: One mM dithiothreitol (DTT) was used as a reducing agent to maintain the galactokinase (GALK) enzyme in its active form in the GALK qHTS screen (AID: 1868). However, it has been shown that in the presence of DTT a number of compounds also undergo redox recyling, generating a significant amount of H2O2 that can oxidize crucial cysteine residues in the enzyme, leading to and a false-positive result. To evaluate and flag redox recycling compounds for compounds re-acquired from the qHTS screen, an endpoint colorimetric assay developed by Johnston et al. was adopted and optimized for a 1536-well plate format. In brief, the assay detects the presence of H2O2 by following the change in absorbance at 600 nm due to oxidation of phenol red (Sigma, cat# 114537) catalyzed by horseradish peroxidase (HRP; Invitrogen). A stop reagent, 1N NaOH was added prior to reading the absorbance. DMSO and different concentrations of hydrogen peroxide (Sigma, cat# 216763) in the GALK buffer were used as negative and positive controls respectively.
NCGC Assay Protocol Summary: Two uL/well of GALK buffer (20mM HEPES pH8.0, 5 mM MgCl2, 60 mM NaCl, 1 mM DTT, 0.01% BSA final concentration) was dispensed into a 1536-well assay plates (Greiner, black clear bottom plates) with Aurora Discovery BioRAPTR Flying Reagent Dispenser (FRD; Beckton-Dickenson). Compound and control solutions (23 nL each) were transferred to the assay plate in their respective wells using Kalypsys pin tool equipped with a 1536-pin tool head and incubated at room temperature for 30 min. Presence of H2O2 produced by redox cycling compounds was detected by adding 2 uL/well phenol red - HRP detection reagent ([…] phenol red in 1x Hanks Balanced Salt Solution, 25 U/mL HRP final concentrations). After 15 min of room temperature incubation, the reaction was stopped by adding 2 uL/well 1N NaOH and incubated for an additional 1 hr at room temperature. The absorbance at 600 nm was measured using the ViewLux plate reader (Perkin Elmer, Waltham, MA) with 6000 light energy, 2 sec exposure, and 2x binning instrument settings.

Row | SMILES | max response
1 | O=C1CCCC2=C1[C@@]1(CCC(c3ccccc3)C1)N=C(Nc1nc3ccccc3o1)N2 (stereo partly specified) | -22.7%
2 | O=C1CCCC2=C1C1(CCSCC1)N=C(Nc1nc3ccccc3o1)N2 | 3.32%
3 | CC1(C)CC(=O)C2=C(C1)NC(Nc1nc3ccccc3o1)=NC2c1ccccc1Cl (stereo unspecified) | -4.5%
4 | CCC1CCC2(C1)N=C(Nc1nc3ccccc3o1)NC1=C2C(=O)CCC1 (stereo unspecified) | 9.72% [middle of 5 runs]
5 | O=C1CCC2=C1C1(CCCC1)N=C(Nc1nc3ccccc3o1)N2 | -0.733%
6 | Cc1nc(Nc2nc3ccccc3o2)nc2c1C(=O)CC(C)(C)C2 | -9.62%
7 | Cc1ccc2nc(NC3=NC4(CCCC4)C4=C(CCCC4=O)N3)oc2c1 | -9.86%
8 | O=C1CCCC2=C1C1(CCC1)N=C(Nc1nc3ccccc3o1)N2 | -2.94%
9 | O=C1CC(c2ccccc2)CC2=C1C1(CCCC1)N=C(Nc1nc3ccccc3o1)N2 (stereo unspecified) | -23.7%
10 | CC1CCC2(C1)N=C(Nc1nc3ccccc3o1)NC1=C2C(=O)CCC1 (stereo unspecified) | 2.86%
11 | O=C1CC(c2ccccc2)CC2=C1C1(CCCCC1)N=C(Nc1nc3ccccc3o1)N2 (stereo unspecified) | -19.3%
12 | O=C1CCCC2=C1C(c1ccccc1Cl)N=C(Nc1nc3ccccc3o1)N2 (stereo unspecified) | 1.07%
13 | CC1(C)CC(=O)C2=C(C1)NC(Nc1nc3ccccc3o1)=NC21CCCC1 | -0.364%
14 | O=C1CCCC2=C1C1(CCCC1)N=C(Nc1nc3cc(Br)ccc3o1)N2 | -13.4%
15 | Cn1c(NC2=NC3(CCCC3)C3=C(CCCC3=O)N2)nc2ccccc21 | -10.7%
16 | O=C1CCCC2=C1C1(CCCC1)N=C(Nc1nc3ccccc3n1Cc1ccccc1)N2 | -7.8%
17 | Cc1ccc2oc(NC3=NC4(CCCC4)C4=C(CCCC4=O)N3)nc2c1 | -13.5%
18 | O=C1CCC2=C1C(c1ccccc1Cl)N=C(Nc1nc3ccccc3o1)N2 (stereo unspecified) | 4.53%

Row | SMILES | max response
19 | O=C1CCCC2=C1C1(CCCCC1)N=C(Nc1nc3ccccc3o1)N2 | -4.16%
20 | COc1ccccc1C1N=C(Nc2nc3ccccc3o2)NC2=C1C(=O)CC(C)(C)C2 (stereo unspecified) | -7.36%
21 | CC1(C)CC(=O)C2=C(C1)NC(Nc1nc3ccccc3o1)=NC2c1ccccc1 (stereo unspecified) | 4.41%
22 | O=C1CCCC2=C1C1(CCCC1)N=C(Nc1nc3ccccc3o1)N2 | -5.8% and 7.13%
23 | O=C1CCCC2=C1C1(CCCC1)N=C(Nc1nc3cc4ccccc4cc3o1)N2 | -24.7%
24 | O=C1CCCC2=C1C1(CCSC1)N=C(Nc1nc3ccccc3o1)N2 (stereo unspecified) | 9.11%
25 | O=C1CCCC2=C1C(c1ccc(Cl)cc1)N=C(Nc1nc3ccccc3o1)N2 (stereo unspecified) | 2.22%
26 | O=C1CCCC2=C1C1(CCCOC1)N=C(Nc1nc3ccccc3o1)N2 (stereo unspecified) | 1.73%
27 | CC1(C)CC(=O)C2=C(C1)NC(Nc1nc3ccccc3o1)=NC2c1cccc(Cl)c1 (stereo unspecified) | -8.98%
28 | O=C1CCCC2=C1C1(CCCC1)N=C(Nc1nc3cc(-c4ccccc4)ccc3o1)N2 | -17.5%
29 | CC1(C)CC(=O)C2=C(C1)NC(Nc1nc3ccccc3o1)=NC2c1cccnc1 (stereo unspecified) | -12.6%
30 | O=C1CCCC2=C1C1(CCOCC1)N=C(Nc1nc3ccccc3o1)N2 | -7.41%
31 | O=C1CCCC2=C1C1(CCS(=O)(=O)C1)N=C(Nc1nc3ccccc3o1)N2 (stereo unspecified) | 7.09%
32 | CC1(C)N=C(Nc2nc3ccccc3o2)NC2=C1C(=O)CCC2 | -7.6%
33 | COc1cccc(C2N=C(Nc3nc4ccccc4o3)NC3=C2C(=O)CC(C)(C)C3)c1 (stereo unspecified) | -7.9%
34 | COc1ccc(C2N=C(Nc3nc4ccccc4o3)NC3=C2C(=O)CC(C)(C)C3)cc1 (stereo unspecified) | -4.13%
35 | O=C1CCCC2=C1C1(CCCC1)N=C(Nc1nc3cc(Cl)ccc3o1)N2 | -6.87%
36 | Cc1ccc(C2N=C(Nc3nc4ccccc4o3)NC3=C2C(=O)CC(C)(C)C3)cc1 (stereo unspecified) | 0.33%
